Compound activity deposited in PubChem BioAssay by National Center for Advancing Translational Sciences (NCATS).
Only some compounds are listed: those with a hit (about 21% of all), similar ones and a draw of the others.
ELG1 repair inh – ELG1-dependent DNA repair inhibition. HEK293T ELG1-luciferase reporter, luminescence, 16 h; DNA damage induced by 5-fluorouridine. Potency, µM (top dose mostly 46.1 µM), inactives show at the top dose activity change, negative = inhibition, usual class: inhibitors. AID 504467. 2.3% of 330,000 active; further: potency means the concentration at half of the fitted maximal effect; nearly all actives have a fitted effect of over 55% in size
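Cells (2,000 per well) received 5-fluorouridine plus test compound or DMSO and were incubated 16 hr at 37 °C, 5% CO2. Luciferase activity was read by luminescence 30 min after ONE-Glo addition; signal suppression marked inhibition of damage-induced ELG1 function.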
DT40 TDP1 no CPT – qHTS for Inhibitors of human tyrosyl-DNA phosphodiesterase 1 (TDP1): qHTS in cells in absence of CPT. DT40 Tdp1-/- hTDP1 cells, no CPT, ATP luminescence, 48 h. Potency, µM (doses to about 46.2 µM), inactives show at the top dose activity change, negative = growth inhibition, hits mostly inhibitors. 15% of 420,000 active. AID 686978, 2013; further: potency means the concentration at half of the fitted maximal effect; nearly all actives have a fitted effect of over 55% in size
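Readout: luminescence from CellTiter-Glo after 30 min in the dark at RT. Cells: DT40 Tdp1-/- with stable hTDP1, 400/well. Exposure: compounds alone, ≥48 hr, 37 °C.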
TDP1 cell CPT – growth inhibition of DT40 Tdp1-/-;hTDP1 cells with camptothecin (screen for TDP1 inhibitors) | chicken DT40 Tdp1-/-;hTDP1 cells + 20 nM CPT, ATP luminescence, 48 h | Potency, µM (series often up to 46.2 µM), without a hit: at the highest dose activity change, negative = growth inhibition, most hits filed as inhibitors | 12% of 420,000 active; further: potency means the concentration at half of the fitted maximal effect; nearly all actives have a fitted effect of over 55% in size
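Chicken DT40 Tdp1-/- cells stably complemented with human TDP1 were seeded at 400 cells/well in medium containing 20 nM camptothecin, exposed to pin-transferred compounds, and grown at 37 °C for at least 48 hr. Viability was read as ATP luminescence.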
RORg inh – ROR gamma (mouse) transcription inhibition; P51450; Drosophila S2 Gal4-RORgamma UAS-luciferase reporter, 20 h; Potency, µM (doses to about 53.6 µM), for the others: at the highest dose activity change, negative = inhibition, most hits filed as inhibitors; 5.4% of 310,000 active; AID 2551; further: potency means the concentration at half of the fitted maximal effect; nearly all actives have a fitted effect of over 60% in size
Target sequence (P51450 whole entry, looked up, the tested form may be a part): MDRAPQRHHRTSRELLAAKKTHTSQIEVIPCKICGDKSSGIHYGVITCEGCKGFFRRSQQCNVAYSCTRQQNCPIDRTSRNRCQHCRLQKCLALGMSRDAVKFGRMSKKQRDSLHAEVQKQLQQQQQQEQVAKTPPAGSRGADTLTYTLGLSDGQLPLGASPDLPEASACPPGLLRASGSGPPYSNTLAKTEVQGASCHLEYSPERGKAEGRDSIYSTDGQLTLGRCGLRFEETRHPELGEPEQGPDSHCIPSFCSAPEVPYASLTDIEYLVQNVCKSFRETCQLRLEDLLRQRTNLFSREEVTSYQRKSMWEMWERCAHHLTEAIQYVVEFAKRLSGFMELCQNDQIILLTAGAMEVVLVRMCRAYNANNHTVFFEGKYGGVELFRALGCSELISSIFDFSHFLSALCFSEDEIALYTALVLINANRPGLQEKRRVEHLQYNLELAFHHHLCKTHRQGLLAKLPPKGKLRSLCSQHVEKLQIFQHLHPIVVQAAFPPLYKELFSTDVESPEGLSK
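Drosophila S2 cells stably expressing Gal4-DBD/mouse RORγ fusion under metallothionein promoter plus UAS-luciferase; compound 1 h, then 700 uM CuSO4 induction for 20 h at ambient temperature; inhibition read as reduced luminescence.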
IL-1B inflam inh – inflammasome signaling inhibition, IL-1 beta readout; THP-1 LPS/ATP IL-1B secretion, AlphaLISA, 16 h; active compounds read low; activity change, % at 57.5 µM; 4.7% of 360,000 active; AID 743279; in the data active means activity change below about -50%; inconclusive means mostly about -30% to -49%
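THP-1 cells pretreated 1 hr with compounds (up to 57.5 uM final), then stimulated with LPS (250 ng/mL final) plus ATP (1.25 mM final); secreted IL-1B measured by AlphaLISA after 16 hr, decreased signal indicating inhibition.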
VP16 counter – Gal4-VP16 reporter inhibition counter-screen. Potency, µM (doses to about 53.6 µM), without a hit: top-dose activity, negative = inhibition, most hits filed as inhibitors. Drosophila S2 Gal4-VP16 UAS-luciferase, luminescence, 20 h. 3.5% of 310,000 active;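 further: Gal4-VP16 expression switched on by copper sulfate through the metallothionein promoter; potency means the concentration at half of the fitted maximal effect; nearly all actives have a fitted effect of over 50% in size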
Numbers without * were called inactive; [ ] = dose if it differs, or a comment. Unless noted, the call rests on the fitted dose curve; in most records, active means well fitted curve in the direction sought with a large enough effect; inconclusive means small, poorly fitted or top-dose-only effect, or another doubt; inactive means no such curve, though single readings can be large; an effect the other way counts as inactive or inconclusive. On the % scale 0 is the no-effect control and ±100 the full control effect.

How did Cc1ccc(CNc2nc3c(S(=O)(=O)c4ccccc4)nnn3c3ccsc23)cc1 do in these assays?
DT40 TDP1 no CPT: -14%; TDP1 cell CPT: -28%

Results for COc1ccc([C@]23Cc4ccccc4C(O2)C2=C(CC(C)(C)CC2=O)O3)cc1 ?
RORg inh: 0%[10 µM]; VP16 counter: -5%[10 µM]

How did O=C1C=C(NCCc2cc(Br)c(O)c(Br)c2)C(=O)c2ncccc21 do in these assays?
DT40 TDP1 no CPT: 2.1µM*; TDP1 cell CPT: 1.2µM*; IL-1B inflam inh: -105*

Results for C[C@H](CO)N1C[C@H](C)[C@H](CN(C)C(=O)Nc2ccccc2F)OCc2cnnn2CCCC1=O ?
DT40 TDP1 no CPT: 5%; TDP1 cell CPT: 0%; IL-1B inflam inh: 1

What do the screens show for `COc1cc(OC)c(N(C)C(=O)c2c(C)oc3ncnc(N4CCCCC4)c23)cc1Cl`?
DT40 TDP1 no CPT: 16µM*; TDP1 cell CPT: inconclusive

How did Cc1ccccc1C(=O)NC(=S)Nc1ccc(S(=O)(=O)N(C)c2ccccc2)cc1 do in these assays?
ELG1 repair inh: -22%; DT40 TDP1 no CPT: 23µM*; TDP1 cell CPT: 23µM*; RORg inh: 11µM*; IL-1B inflam inh: -2; VP16 counter: inconclusive

How did COC(=O)c1ccc(N2C(c3ccsc3)=Cc3cc4c(cc3C2CC(=O)c2ccco2)OCO4)cc1 (stereo unspecified) do in these assays?
DT40 TDP1 no CPT: 15µM*; TDP1 cell CPT: 21µM*; IL-1B inflam inh: 9

Results for CCOC(=O)c1ccccc1NC(=O)c1cn(-c2ccc(OC)cc2)c(=O)c2ccccc12 ?
ELG1 repair inh: 6.5µM*; DT40 TDP1 no CPT: inconclusive; TDP1 cell CPT: inconclusive; RORg inh: inconclusive; IL-1B inflam inh: -9; VP16 counter: -11%

What do the screens show for `O=C(/C=C/NNC(=O)c1ccccc1O)c1ccccc1`?
ELG1 repair inh: -7%; DT40 TDP1 no CPT: 16µM*; TDP1 cell CPT: inconclusive; RORg inh: inconclusive; IL-1B inflam inh: -3; VP16 counter: inconclusive

How did CC1CCCCC12NC(=O)N(CC(=O)Nc1nccs1)C2=O (stereo unspecified) do in these assays?
ELG1 repair inh: 8%; DT40 TDP1 no CPT: -11%; TDP1 cell CPT: 18%; IL-1B inflam inh: 24

Results for Cc1ccc(S(=O)(=O)N2CCOCC2)cc1NC(=O)CN(C)CC(=O)Nc1cccc(F)c1 ?
DT40 TDP1 no CPT: 21µM*; TDP1 cell CPT: inconclusive; IL-1B inflam inh: -16

How did CC(/C=C/c1ccco1)=N\NC(=O)COc1ccc(C)c(C)c1 do in these assays?
ELG1 repair inh: inconclusive; DT40 TDP1 no CPT: -24%; TDP1 cell CPT: -10%; RORg inh: inconclusive; IL-1B inflam inh: 59; VP16 counter: 8.9µM*

How did CCN1CCN(C(=O)c2cccc(OC3CCN(S(=O)(=O)N(C)C)CC3)c2)CC1 do in these assays?
ELG1 repair inh: inconclusive; DT40 TDP1 no CPT: 9%; TDP1 cell CPT: 2%; RORg inh: 22%; IL-1B inflam inh: 17; VP16 counter: 18%

How did Cc1cc(C(=O)CCC(=O)N(C)CC(=O)Nc2c(Cl)cccc2Cl)c(C)s1 do in these assays?
ELG1 repair inh: -1%; DT40 TDP1 no CPT: 12µM*; TDP1 cell CPT: -24%; IL-1B inflam inh: 13

Results for Cc1cc(-n2cc(Br)c(=O)[nH]c2=O)nc(-c2ccccc2)n1 ?
ELG1 repair inh: 0%; DT40 TDP1 no CPT: -2%; TDP1 cell CPT: -20%; RORg inh: 13%; IL-1B inflam inh: 4; VP16 counter: -6%

What do the screens show for `CCCCNC(=O)C1(C)CCCCN1C(=O)c1ccc2c(c1)CCO2` (stereo unspecified)?
DT40 TDP1 no CPT: -25%; TDP1 cell CPT: -19%; IL-1B inflam inh: 2

Results for Cc1c(C(=O)OC/C(O)=C(\C#N)c2nc3ccccc3[nH]2)oc2ccc(Br)cc12 ?
ELG1 repair inh: -3%; DT40 TDP1 no CPT: inconclusive; TDP1 cell CPT: -26%; RORg inh: -20%; IL-1B inflam inh: 34; VP16 counter: -4%

What do the screens show for `CC(=O)CSc1ncnc2nc[nH]c12`?
ELG1 repair inh: -7%; DT40 TDP1 no CPT: 14%; TDP1 cell CPT: -5%; RORg inh: 1%; IL-1B inflam inh: 11; VP16 counter: -4%

What do the screens show for `Cc1cccc(C)c1NC(=O)CC12CCCN1CCC2`?
DT40 TDP1 no CPT: -20%; TDP1 cell CPT: inconclusive; RORg inh: 3%; VP16 counter: -2%

How did COC(=O)c1cccc(NC(=O)c2cnn(C)c2)c1 do in these assays?
DT40 TDP1 no CPT: -8%; TDP1 cell CPT: -1%; IL-1B inflam inh: -7

What do the screens show for `O=C(N/N=C/c1cc([N+](=O)[O-])ccc1O)c1cccc(N2CCCC2=O)c1`?
ELG1 repair inh: 12µM*; DT40 TDP1 no CPT: 10µM*; TDP1 cell CPT: 15µM*; RORg inh: 2.2µM*; IL-1B inflam inh: 162; VP16 counter: 3.2µM*

What do the screens show for `COc1ccccc1-c1nccc(NC2CCNCC2)n1`?
DT40 TDP1 no CPT: 0%; TDP1 cell CPT: -3%; RORg inh: -19%; VP16 counter: 0%

Results for CCN(CC)C(=O)C1=C(C)N(Cc2ccc(C(C)(C)C)cc2)C(=O)C(CC(=O)NCCN2CCOCC2)C1 (stereo unspecified) ?
DT40 TDP1 no CPT: -26%; TDP1 cell CPT: -25%; IL-1B inflam inh: -25

What do the screens show for `O=C(N/C(=C/c1ccc(F)cc1)C(=O)N1CCCCC1)c1ccco1`?
ELG1 repair inh: -1%; DT40 TDP1 no CPT: 12%; TDP1 cell CPT: 4%; RORg inh: -6%; IL-1B inflam inh: 8; VP16 counter: -3%
